Results from PubChem BioAssay.

Target: Carbonic anhydrase 2 (Homo sapiens) (UniProt P00918)
Experiment: compounds binding carbonic anhydrase 2 – biochemical, small-molecule microarray, Alexa647-labelled CAII, profiling panel (AID 1122)
Details: CAII-A647 binding fluorescence, higher = more signal

Point of comparison: `CCC(=O)[C@]12O[C@@]3([C@@H]4C(=O)OCC[C@@H]41)N(Cc1ccccc1)C(C)=C(C(=O)OC)[C@@H](c1ccccc1)N3C2=O`, composite z-score 0.463. Against it:
- O=C(NCC(F)(F)F)[C@@H]1c2ccccc2C(=O)N(Cc2ccccc2Cl)[C@H]1c1ccc(CO)cc1 — higher, 0.761
- CCN1C(C)=C(C(=O)OC)[C@@H](c2ccccc2)N2C(=O)[C@](O)(C(=O)OC)[C@@H](c3ccccc3)C(C(=O)c3ccccc3)=C12 — lower, 0.401
- CC(=O)NCCCC[C@@H]1NC(=O)[C@H]2C[C@@H](C(=O)NCCCCCCN(C)C)[C@@H](c3cccc(OCCO)c3)N2C1=O — higher, 0.694
- CCCCCCc1nc(-c2cc(C)c(OC)c(C)c2)cc2c1[Si](C(C)C)(C(C)C)O[C@H]2c1ccccc1 — lower, -0.398
- O=C1C2C=CC(C(O)C(c3ccccc3)c3ccccc3)N(Nc3ccc([N+](=O)[O-])cc3)C2C(=O)N1c1ccccc1 (stereo not drawn) — higher, 0.733
- CC(=O)NCCCC[C@@H]1NC(=O)[C@@H]2C[C@H](C(=O)NCCCCCNC(=O)CS)[C@H](c3ccc(O)cc3)N2C1=O — higher, 0.497

Test system: not listed separately
Experiment: COS7 lysate on small-molecule microarray, probe aHis, 635 nm (AID 1123);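 also: z-score combines 667nm fluorescence intensity with signal-to-noise per printed compound spot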
Details: COS7 cell lysate, fluorescence, higher = more signal

Point of comparison: `C=CCC(OC(C)=O)[C@@H]1[C@@H](N(Cc2cc3ccccc3o2)C(=O)c2ccc(C)cc2)c2cc(OCCCO)ccc2N1C(=O)c1ccc2ccccc2n1` (stereo partly drawn), composite z-score 0.043. Against it:
- CN1CCC(CCCO)=CC1C1CC1 (stereo not drawn) — higher, 0.238
- NC(=O)NCC#Cc1ccc2c(c1)[C@]1(C(=O)N2)[C@H](C(=O)N2CCCCCCC2)[C@H]2C(=O)O[C@H](c3ccccc3)[C@H](c3ccccc3)N2[C@@H]1c1ccccc1OCCO — higher, 4.03
- CO[C@H]1COC(=O)[C@H](C)COC(=O)[C@H](Cc2ccccc2)NC(=O)CC=C[C@H]1C — lower, -0.826
- C=CC[C@@]12N=C(c3ccc(OCCCO)cc3)O[C@@H]1c1ccccc1CN(Cc1ccccc1)C2=O — higher, 1.96
- CCCC[C@@H]1C[C@H]1[C@@H](NC(=O)c1cccs1)c1ccc(Cl)cc1 — higher, 1.08
- CO[C@H]1COC(=O)[C@H](CCSC)NC(=O)CC=C[C@@H](C)COC(=O)[C@@H](OCc2ccccc2)C=C[C@@H]1C — lower, -0.345
- O=C1c2ccccc2[C@@]2(Cc3ccccc3N(CC(F)(F)F)C2=O)[C@H](c2ccc(CO)cc2)N1C1CCCCC1 — higher, 0.31
- CC(C)(C)OC(=O)CC[C@@]1(C(=O)NCc2ccccc2)N=C(c2ccc(OCCCO)cc2)O[C@@H]1c1ccccc1 — higher, 2.91
- CC[C@H]1C2=C3C(CC[C@H]4C(OC)OC[C@](C)([C@@H]34)N(C(=O)OC(C)(C)C)C2)C(CO)C1CO (stereo partly drawn) — higher, 3.15
- CO[C@]12C=C(Br)[C@@H](C[C@@H]1c1ccccc1)[C@@]1(CO1)C2=O — lower, -0.245
- COCCOC(=O)N1C(=O)[C@@]2(c3cc(C#CC4=CCCCC4)ccc31)[C@H](C(=O)NC[C@H](O)c1ccccc1)[C@H]1C(=O)O[C@H](c3ccccc3)[C@H](c3ccccc3)N1[C@@H]2c1ccc(OCCO)cc1 — higher, 1.9
- C=C(CCCC)/C(=C/C[C@@H](OC(=O)c1ccncc1)c1cccc(OCCO)c1)c1cc(C(=O)OC)ccc1OC — higher, 2.84
- COCCOC(=O)N1C(=O)[C@@]2(c3cc(C#CCC(C(=O)OC)C(=O)OC)ccc31)[C@H](C(=O)N1CCN(c3ncccn3)CC1)[C@H]1C(=O)O[C@H](c3ccccc3)[C@H](c3ccccc3)N1[C@@H]2c1ccc(O)cc1 — higher, 1.48
- Cc1ccc(N2C(=O)c3ccccc3[C@](C)(C(=O)O)[C@@H]2c2ccc(CO)cc2)nc1 — lower, -0.471
- CN(C)CCCC[C@@H]1NC(=O)[C@@H]2C[C@H](C(=O)NCCCCCNC(=O)CS)[C@H](c3ccc(O)cc3)N2C1=O — higher, 1.18
- C=CCC(OC(C)=O)[C@@H]1[C@@H](N(Cc2ccc(-c3cccc(C(F)(F)F)c3)o2)C(=O)Cc2ccc(F)cc2)c2cc(OCCCO)ccc2N1C(=O)c1ccc(-c2ccccc2)cc1 (stereo partly drawn) — lower, -0.197
- C=CC[C@]1(C(=O)NCC(O)CO)N=C(c2ccc(OCCCO)cc2)O[C@H]1c1ccccc1 (stereo partly drawn) — higher, 3.04
- CCOC(=O)C1=CC[C@@H](c2ccccc2)N(S(=O)(=O)c2ccc(C)cc2)[C@H]1C — higher, 2.49
- O=C1O[C@H](c2ccccc2)[C@H](c2ccccc2)N2[C@H]1[C@@H](C(=O)NC[C@H](O)c1ccccc1)[C@]1(C(=O)Nc3ccc(C#CC4=CCCCC4)cc31)[C@H]2c1ccc(OCCO)cc1 — higher, 0.864
- COC(=O)Cn1c(C(=O)N2CCCC2)cc2c1C[C@H]1CN(C(=O)c3ccccc3)[C@@](Cc3ccc(OC)cc3)(C(=O)OC)[C@@H]21 — higher, 2.68
- COC(=O)C1=CC(c2ccc(CO)cc2)=CC(c2cccs2)N(Cc2cccc(OC(F)(F)F)c2)C=C1C(=O)OC (stereo not drawn) — higher, 2.76
- O=C/C=C/c1ccccc1Cl — higher, 0.333
- CCOC(=O)C[C@H]1[C@H](OC(=O)c2ccccc2-c2ccccc2)[C@@H](NC(=O)C2CCCCC2)c2cc(OCCCO)ccc2N1C(=O)c1ccccc1 — higher, 0.68
- CC1=C([C@H](O)CCc2ccccc2)[C@H](CO)[C@@H]2C(=O)N(Cc3ccccc3)C(=O)[C@@H]2C1 — higher, 0.307
- C#CCCCON=C1C[C@@H](O)[C@@H](O)[C@@H]2[C@@H]3C(=O)N(Cc4ccc5c(c4)OCO5)C(=O)[C@@H]3CC[C@H]12 — higher, 1.21
- CC(C)CNC(=O)[C@@]1(C)c2ccccc2C(=O)N(Cc2ccc(OC(F)(F)F)cc2)[C@H]1c1ccc(CO)cc1 — higher, 1.17
- CCCC=C(CCC)[C@@H](NC(=O)c1ccccc1)c1ccccc1 — higher, 0.341
- CO[C@H]1O[C@H](CO)[C@@H](OC(=O)Nc2ccccc2)[C@H](OC(=O)Nc2ccc3c(c2)OCO3)[C@@H]1OC(=O)Nc1ccc2c(c1)OCO2 — higher, 2.17
- O=C(NCC(F)(F)F)[C@@H]1c2ccccc2C(=O)N(Cc2ccccc2Cl)[C@H]1c1ccc(CO)cc1 — higher, 0.546
- CCN1C(C)=C(C(=O)OC)[C@@H](c2ccccc2)N2C(=O)[C@](O)(C(=O)OC)[C@@H](c3ccccc3)C(C(=O)c3ccccc3)=C12 — higher, 0.915
- CC(=O)NCCCC[C@@H]1NC(=O)[C@H]2C[C@@H](C(=O)NCCCCCCN(C)C)[C@@H](c3cccc(OCCO)c3)N2C1=O — higher, 1.73
- CCC(=O)[C@]12O[C@@]3([C@@H]4C(=O)OCC[C@@H]41)N(Cc1ccccc1)C(C)=C(C(=O)OC)[C@@H](c1ccccc1)N3C2=O — lower, -0.859
- CCCCCCc1nc(-c2cc(C)c(OC)c(C)c2)cc2c1[Si](C(C)C)(C(C)C)O[C@H]2c1ccccc1 — lower, -0.301
- O=C1C2C=CC(C(O)C(c3ccccc3)c3ccccc3)N(Nc3ccc([N+](=O)[O-])cc3)C2C(=O)N1c1ccccc1 (stereo not drawn) — higher, 3.13
- CC(=O)NCCCC[C@@H]1NC(=O)[C@@H]2C[C@H](C(=O)NCCCCCNC(=O)CS)[C@H](c3ccc(O)cc3)N2C1=O — higher, 0.534
